Bioassay records (PubChem)
LMP1 NFkB inh: reduces LMP1-driven NF-kappaB luciferase signal; LMP1-induced NF-kappaB luciferase reporter cells, luminescence; actives 0.69% (n = 350,000); AID 504558; inhibition, % at 12.5 µM; in the data active = inhibition above about 41%; inconclusive = no clear call, values can overlap the other calls;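 note: 0% = neutral control wells and 100% = reference inhibitor control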
TWEAK Fn14 block: blocks TWEAK-Fn14 interaction in a reporter cell assay; TWEAK-stimulated Fn14 reporter cells, luciferase luminescence, 8 h; inhibition, % at 10 µM; actives 2% (n = 360,000); in the data active = inhibition above about 50%
HSP90 refold inh: blocks HSP90-mediated luciferase refolding in reticulocyte lysate. AID 1789. Rabbit reticulocyte lysate, luciferase refolding luminescence, 3 h. inhibition, % at 5.6 µM. actives 0.91% (n = 290,000);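 active = inhibition above the screen-wide mean plus 3 SD, computed separately per campaign, cut at about 16% in these data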;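 note: 0% = DMSO wells and 100% = 60 µM geldanamycin wells; inhibitors lower the luminescence because luciferase stays unfolded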
LGR2 antag: inhibitors of bursicon-induced Drosophila LGR2 receptor cAMP signaling; HEK293 LGR2, CRE-luciferase, bursicon-stimulated, 4 h; AID 720647; inhibition, % at 9.99 µM; actives 0.35% (n = 380,000);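 active = drop in luminescence signal, shown as inhibition above about 50% in the replicate tests, limit read from the data, passing the limit was not always enough; inconclusive = probably only some replicates passing the limit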;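 note: agonist challenge used bursicon conditioned medium at about half maximal strength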
TROY signal inh: TROY signaling inhibition; inhibition, % at 10 µM; Q293 LMP1-TROYcd NF-kB luciferase reporter, 4 h; actives 0.98% (n = 360,000);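 active = compounds whose plate-normalised and pattern-corrected inhibition of the luciferase reporter signal at the single screening dose is 50% or more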
aDG glyco act: alpha-DG glycosylation activation; actives 0.22% (n = 360,000); Pro5-aDG cells, alpha-DG glycosylation AlphaScreen (IIH6); 0% Pro5, 100% B10-LARGE cell signal; activation, % at 10 µM; AID 624168;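 active = activation of at least 8% versus controls, or a plate z-score of at least 8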;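 note: Pro5 are CHO cells carrying HIG-tagged alpha-DG that lacks glycosylation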
* marks the source's active call; other numbers are inactive results; ? = inconclusive; nt = no result given; ! = not active in a repeat. An excerpt weighted towards active compounds, which were near 2.6% of everything screened.

SMILES | LMP1 NFkB inh | TWEAK Fn14 block | HSP90 refold inh | LGR2 antag | TROY signal inh | aDG glyco act
O=C(C[C@@H]1CC[C@@H]2[C@H](COC[C@@H](O)CN2Cc2cccc(Cl)c2)O1)N1CCCCC1 | nt | nt | nt | -6 | nt | nt
O=C(/C=C/c1ccc(N2CCCCC2)c([N+](=O)[O-])c1)c1ccc(O)cc1 | -26 | 14 | -5 | -58 | 49 | 2
Nc1ccc2nc(CCc3ccccc3)[nH]c2c1 | 59* | -10 | -3 | -22 | -29 | 0
CN1CCN(C(=O)C2=C[C@@H](C(C)(C)C)C[C@@H](OCc3ccc(CO)cc3)O2)CC1 | 55* | 3 | 2 | -9 | -26 | 0
O=C(CSc1ccc(Cl)cc1)N1CCC(c2nc3ccccc3s2)CC1 | 14 | 44 | 1 | nt | 25 | 0
COc1ccc(N2C(=O)N(Cc3ccc(C)cc3)c3ccccc3S2(=O)=O)cc1 | -1 | 0 | 27* | -3 | 1 | 0
Cc1ccc(S(=O)(=O)Nc2ccc3c(c2)C(=O)N([C@@H](C)CO)C[C@@H](C)[C@@H](CN(C)C(=O)c2ccncc2)OCCCC[C@H](C)O3)cc1 | nt | nt | nt | 2 | nt | nt
COC(=O)c1ccc(COc2ccc3ccc(=O)oc3c2)o1 | -8 | 5 | 0 | -1 | -17 | 0
CC(=O)c1cc(NC(=O)c2ccc(C)cc2)c(=O)oc1/C=C/N(C)C | -4 | 0 | 0 | nt | 54* | 1
Cc1c(C(c2ccccc2O)c2c(C)n(C)n(-c3ccccc3)c2=O)c(=O)n(-c2ccccc2)n1C | 14 | -2 | 1 | -2 | 4 | 0
COc1ccc(NC(=O)Nc2ccc3[nH]ccc3c2)cc1 | nt | -62 | nt | -30 | -47 | 0
Cc1onc(-c2c(F)cccc2Cl)c1C(=O)Nc1cc(S(=O)(=O)N2CCCCC2)ccc1O | 0 | 64* | nt | 11 | 64* | 0
Cc1noc(C)c1NC(=O)N1C[C@H](O)COC[C@H]2O[C@H](CC(=O)NCC3CCCCC3)CC[C@@H]21 | nt | nt | nt | 9 | nt | nt
COc1ccc(NC(=O)Nc2ccc3c(c2)C(=O)N([C@H](C)CO)C[C@H](C)[C@@H](CN(C)S(=O)(=O)c2ccccc2)OCCCC[C@H](C)O3)cc1 | nt | nt | nt | 0 | nt | nt
COC(=O)c1cc(Br)c(=O)n(Cc2ccco2)c1 | 3 | 78* | 2 | nt | nt | 0
Cc1cc(C)c(NS(=O)(=O)c2ccc(NC(=O)c3cccs3)cc2)c(C)c1 | 3 | 41 | -6 | 37 | 51* | 0
O=C(c1noc2c1CCCC2)N1CCCC(N2CCN(c3ccccc3F)CC2)C1 (stereo not drawn) | -2 | 4 | 3 | nt | -4 | 0
O=C(/C=C/c1cccc([N+](=O)[O-])c1)n1cnc2ccccc21 | 7 | 103* | -4 | 24 | 20 | -1
Nc1ccc(O)c(-c2nc3ccccc3s2)c1 | -16 | 12 | 1 | nt | -9 | 0
COc1cc(/C=N/NC(=O)c2cc(C34CC5CC(CC(C5)C3)C4)[nH]n2)ccc1O | 81* | -49 | 6 | nt | -1 | 0
COc1ccc(NC(=O)Nc2cccc3c2O[C@@H](CN(C)Cc2ccccc2)[C@@H](C)CN([C@H](C)CO)C3=O)cc1 | nt | nt | nt | 2 | nt | nt
NC(=O)OCC(COC(N)=O)c1ccccc1 | 68*! | 14 | -2 | 8 | 7 | 0
O=C1CN(Cc2ccccc2)C[C@@H]2[C@H](c3ccc(-c4ccccc4)cc3)[C@H](CO)N12 | nt | nt | nt | 9 | nt | nt
CC(Nc1ccccc1CO)C(=O)Nc1cccc(Cl)c1Cl (stereo not drawn) | 68* | 23 | -1 | 23 | 40 | 1
CC(=O)NCCc1ccc(C(=O)COC(=O)C2CCCCC2)cc1 | -5 | 90* | nt | 77* | 86* | 1
SMILES | LMP1 NFkB inh | TWEAK Fn14 block | HSP90 refold inh | LGR2 antag | TROY signal inh | aDG glyco act
CC(=O)NCCc1ccc(C(=O)COC(=O)c2ccco2)cc1 | -11 | 56* | nt | 39 | 9 | 0
COc1ccc2c3c(n(C)c2c1)[C@@H](CO)N(Cc1ccccc1)CC31CCN(CC2CC2)CC1 | nt | nt | nt | -17 | nt | nt
Nc1nc(Cl)cc(N2CCC(c3cc(-c4ccc(Cl)cc4)n[nH]3)CC2)n1 | -8 | 94* | 7 | 28 | 40 | 2
Cc1nnc(NC(=O)C2CCN(C(=O)c3ccco3)CC2)s1 | -4 | -1 | 16* | -3 | -9 | 0
COC(=O)C[C@H]1C[C@H]2c3cc(NC(=O)Nc4ccc(F)cc4)ccc3O[C@H]2[C@H](CO)O1 | nt | nt | nt | 3 | nt | nt
C[C@H](CO)N1C[C@H](C)[C@@H](CN(C)S(=O)(=O)c2ccc(Cl)cc2)Oc2ccc(NC(=O)CCCCCC(=O)Nc3ccccc3N)cc2CC1=O | nt | nt | nt | -16 | nt | nt
COc1ccc(C=C2CCc3ccccc3C2=O)cc1 | nt | 94* | nt | 4 | 61* | 0
Cc1ccc(S(=O)(=O)N(C)C[C@@H]2Oc3ccc(NC(=O)Nc4ccccc4)cc3C(=O)N([C@@H](C)CO)C[C@H]2C)cc1 | nt | nt | nt | 5 | nt | nt
O=C(Nc1ccc(CN2CCOCC2)cc1)c1cc2ccccc2o1 | -15 | 2 | 2 | nt | 10 | 0
C[C@H]1CN([C@@H](C)CO)C(=O)c2cc(C#CC3(O)CCCC3)cnc2O[C@@H]1CN(C)Cc1ccccn1 | nt | nt | nt | -7 | nt | nt
COc1cccc(/C=C/c2ccc3cccc(O)c3n2)c1OC | 0 | 82* | -1 | -54 | 48 | 0
COc1cccc2c1C(CCCC(=O)O)CCC2 (stereo not drawn) | -4 | 0 | nt | 2 | -3 | 0
Cc1cccc2cc(C#N)c(N3CCOCC3)nc12 | 4 | 54* | -3 | nt | -18 | 0
Cc1ccc2c(=O)[nH]c(Nc3nc(C)cc(-c4ccccc4)n3)nc2c1 | -4 | 1 | 0 | -15 | 7 | 0
COc1ccc(S(=O)(=O)N(C)C[C@H]2Oc3ccc(NS(=O)(=O)c4ccccc4)cc3C(=O)N([C@@H](C)CO)C[C@H]2C)cc1 | nt | nt | nt | -20 | nt | nt
C[C@@H]1CCCCO[C@H](CN(C)S(=O)(=O)c2ccccc2)[C@@H](C)CN([C@H](C)CO)C(=O)c2cc(NC(=O)CCC(F)(F)F)ccc2O1 | nt | nt | nt | -4 | nt | nt
CC(C)c1ccc(NC(=O)Nc2nc(C(N)c3ccccc3)cs2)cc1 (stereo not drawn) | nt | -21 | nt | 94* | -8 | 0
O=C(NC1CC2CCCC(C1)N2S(=O)(=O)c1ccccc1)c1ccco1 (stereo not drawn) | -4 | -11 | 2 | 3 | 12 | 0
CCCCCCC(=O)N(O)C1CC(=O)N(c2ccc(Br)cc2)C1=O (stereo not drawn) | 43* | -65 | -2 | nt | 6 | -1
C[C@H](NC(=O)C[C@H]1CC[C@@H]2[C@@H](COc3ccc(NS(=O)(=O)c4ccc(Cl)cc4)cc3C(=O)N2C)O1)c1ccccc1 | nt | nt | nt | 24 | nt | nt
